The values below come from PubChem BioAssay (EPA / NIEHS).

Some compounds were tested as several samples or in several runs, with calls that do not always agree. Activity calls are given as the source filed them. How the source made its calls: active means hit-call score of the fitted dose curve at least 0.9, where 1 is the maximum; inactive means score below 0.9.

This test can be described thus: ATG_AP_2_CIS: Attagene CIS-FACTORIAL HepG2 Assay for human Activator Protein 2 (AP-2) (AID 2282932). Conditions: HepG2 AP-2 cis-reporter, Attagene transcription factor profiling; actives raise or lower the signal. As to the method: ATG_CIS is a cell-based, multiplexed-readout assay that uses HepG2, a human liver cell line, with measurements taken at 24 hours after chemical dosing in a 24-well plate.ATG_AP_2_CIS is one of 52 assay component(s) measured or calculated from the ATG_CIS assay. It is designed to make measurements of mRNA induction, a form of inducible reporter, as detected with fluorescence intensity signals by Reverse transcription polymerase chain reaction (RT-PCR) and Capillary electrophoresis technology.Data from the assay component ATG_AP_2_CIS was analyzed into 1 assay endpoint. This assay endpoint, ATG_AP_2_CIS, was analyzed with bidirectional fitting relative to DMSO as the negative control and baseline of activity. Using a type of inducible reporter, measures of mRNA for gain or loss-of-signal activity can be used to understand the reporter gene at the transcription factor-level as they relate to the gene TFAP2A and TFAP2B and TFAP2D. Furthermore, this assay endpoint can be referred to as a primary readout, because this assay has produced multiple assay endpoints where this one serves a reporter gene function. To generalize the intended target to other relatable targets, this assay endpoint is annotated to the dna binding intended target family, where the subfamily is basic helix-turn-helix leucine zipper.
Human liver HepG2 cells are transiently transfected with multiple reporter transcription units (MRTUs) in 6-well plates using FuGene 6 reagent (Roche; 3 ml FuGene/1 mg DNA). The MRTU constructs are regulated by a cis-regulating element (promoter). […] A major difference between the CIS and TRANS system is that in CIS activities of endogenous TFs are measured, whereas the TRANS assay evaluates changes in activities of exogenous, chimeric NR-Gal4 proteins. […] At the end of 24 hour incubation, total RNA was isolated using TriZol reagent (Invitrogen). The isolated RNA is then reverse-transcribed using oligo(dT) primer and Mo-MLV reverse transcriptase (Invitrogen) with DNAse I (Ambion) treatment for 30 min. The one-tenth of the produced cDNA was amplified by PCR using Taq DNA polymerase (Invitrogen) and two reporter sequence-specific primers. The PCR products were fluorescently labeled by primer extension with 6-arboxyfluorescein (6-FAM) 5'-labeled reporter sequence-specific primer (2 min at 95 C, 20 s at 68 C and 10 min at 72 C) and these products were digested with 5U of HpaI (New England Biolabs) for 2h at 37 C. The fragments were purified using Qiaquick PCR columns (Qiagen), analyzed on an ABI 3130xL genetic analyzer (Applied Biosystems) with peak positions identified by using a set of X-rhodamine (ROX)-labeled MapMarker1000 molecular weight standards (BioVentures). The raw capillary electrophoresis data was processed using Attagraph software (Attagene).
On to `COP(=O)(OC)OC`, for which the outcome was inactive.

As for `CCOP(=S)(OCC)Oc1nc(Cl)c(Cl)cc1Cl`, the compound was called inactive.

`O=P(O)(O)CN(CP(=O)(O)O)CP(=O)(O)O`: the outcome was inactive.

In the case of `COC[C@H](C)N(C(=O)CCl)c1c(C)csc1C`, the compound was called inactive.

Regarding `COc1ccccc1OC`, the compound was called inactive.

For `CC(C#N)CCC#N` (stereo not given), the result was inactive.

`C[C@]12CC[C@H](O)CC1=CC[C@@H]1[C@@H]2CC[C@]2(C)C(=O)CC[C@@H]12`: the call was inactive.

As for `CC(C)C1CCC(Cc2ccc(Cl)cc2)C1(O)Cn1cncn1` (stereo not given), the call was inactive.

As to `O=C(O)C(F)(F)C(F)(F)C(F)(F)C(F)(F)C(F)(F)C(F)(F)C(F)(F)C(F)(F)C(F)(F)C(F)(F)F`, the call was inactive and the AC50 was 55.8 µM (active).

On to `CC(C)CCCCCCOC(=O)c1ccccc1C(=O)OCCCCCCC(C)C`, for which the compound was called inactive.

For the compound `CN(C)N=O`, the compound was called inactive.

For `Nc1ncc([N+](=O)[O-])s1`, the compound was called inactive.

As to `OCC(O)CCl` (stereo not given), the compound was classed as inactive.

With `O=C(O)C(F)(F)C(F)(F)C(F)(F)C(F)(F)C(F)(F)C(F)(F)F`, the call was inactive.

In the case of `OCc1ccco1`, the compound was classed as inactive.

Consider `CN(CCCC(=O)c1cccnc1)N=O`, for which the compound was classed as inactive.

Take `O=C(CCl)CCl`: the AC50 is 33.4 µM (active).

For `COP(=O)(OC)O/C(=C\Cl)c1cc(Cl)c(Cl)cc1Cl`, the concentration at half-maximal activity (AC50) was 26.9 µM (active).

For `CCCCCCCCCl`, the result was inactive.

Regarding `C=CC(=O)OCCCCCC(C)C`, the call was inactive.

`ClC(Cl)=C(Cl)C(Cl)=C(Cl)Cl`: the AC50 was 165 µM (active).

Turning to `C=CCc1ccc(OC)cc1`, the compound was called inactive.

With `CC(Br)C(=O)O` (stereo not given), the result was inactive.

On to `CC(C)(c1ccccc1)c1ccc(O)c(C(C)(C)c2ccccc2)c1`, for which the compound was classed as inactive.

With `CC(=O)c1cc(C(C)(C)C)cc2c1CCC2(C)C`, the concentration at half-maximal activity (AC50) was 161 µM (active).

Regarding `CCSC(C)CC1CC(=O)C(C(CC)=NOC/C=C/Cl)=C(O)C1` (stereo not given), the call was inactive.

For the compound `O=C(NCO)NCO`, the outcome was inactive.

As to `CC(=[OH+])/C=C(/C)[O-].CC(=[OH+])/C=C(/C)[O-].CC(=[OH+])/C=C(/C)[O-].[Al]`, the compound was classed as inactive.

As to `Fc1ccc(C2(Cn3cncn3)OC2c2ccccc2Cl)cc1` (stereo not given), the result was inactive.

In the case of `CCOP(OCC)OCC`, the compound was called inactive.

As for `Cl/C=C/Cl`, the compound was classed as inactive.

As to `CNC(=O)O/N=C/C(C)(C)S(C)=O` (stereo not given), the call was inactive.

Turning to `CNC`, the outcome was inactive.

As to `O=C(c1ccccc1)C(Cl)Cl`, the compound was called inactive.

For `Cc1cc(=O)[nH]o1`, the call was inactive.

As for `COc1cc(OC)nc(NC(=O)NS(=O)(=O)c2ncccc2C(=O)N(C)C)n1`, the call was inactive.

For the compound `C=C(C)C(=O)[O][Sn]([CH2]CCC)([CH2]CCC)[CH2]CCC`, the AC50 is 0.412 µM (active).

On to `CC(C)c1cccc(C(C)C)c1O`, for which the result was inactive.

Turning to `C=CC(=O)N(C)C`, the result was inactive.

For orientation: AC50 means the midpoint of the concentration-response curve, whichever way the signal moves.
